FMDV inh – blocks foot and mouth disease virus; FMDV antiviral cell-based qHTS; Potency, µM (titrated, usually from 57.9 µM), inactives show top-dose activity change, negative = inhibition, most hits filed as inhibitors; hit rate 1.2% among 410,000; AID 1159524; calls by dose curve; tested in HEK293T cells; note: read-out not given here; potency is the fitted concentration of half-maximal effect; nearly all actives have a fitted effect of over 45% in size
RE007 growth inh – less growth of the S. pombe RE007 Vpr strain. S. pombe RE007 Vpr strain, BacTiter-Glo ATP luminescence, 24 h. Potency, µM (series often up to 92.2 µM), for the others: top-dose activity change, negative = less growth, actives largely listed as inhibitors. hit rate 0.21% among 360,000; active = well fitted falling curve with a large enough effect; inconclusive = small, poorly fitted or top-dose-only effect; inactive = no such curve, though single readings can be large or run the other way; note: potency is the fitted concentration of half-maximal effect; nearly all actives have a fitted effect of over 50% in size
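Fission yeast strain RE007, carrying one chromosomally integrated HIV-1 vpr copy, was seeded at OD 0.01 in PMG+AL medium with 23 nL pinned compound. After 24 h at 30 °C and 99% humidity, viability was read by BacTiter-Glo luminescence.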
Sm TGR block – S. mansoni TGR enzyme inhibition. purified TGR, DTNB reduction, TNB absorbance 405 nm. Potency, µM (titrated, usually from 114 µM), for inactives: at the top dose activity change, negative = inhibition, actives largely listed as inhibitors. AID 485364. hit rate 3% among 360,000; note: potency is the fitted concentration of half-maximal effect; nearly all actives have a fitted effect of over 60% in size
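Kinetic colorimetric format: TGR-catalysed, NADPH-driven DTNB reduction monitored via TNB absorbance. Enzyme dispensed at 20 nM; compound exposure 15 min at room temperature before reaction start.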
FBPA Giardia inh – Giardia lamblia aldolase inhibition; A8B2U2; purified Giardia FBPA; Potency, µM (top dose mostly 59.6 µM), without a hit: at the top dose activity, negative = inhibition, actives largely listed as inhibitors; hit rate 0.71% among 290,000; note: potency is the fitted concentration of half-maximal effect; nearly all actives have a fitted effect of over 55% in size
Target sequence (A8B2U2 whole entry, looked up): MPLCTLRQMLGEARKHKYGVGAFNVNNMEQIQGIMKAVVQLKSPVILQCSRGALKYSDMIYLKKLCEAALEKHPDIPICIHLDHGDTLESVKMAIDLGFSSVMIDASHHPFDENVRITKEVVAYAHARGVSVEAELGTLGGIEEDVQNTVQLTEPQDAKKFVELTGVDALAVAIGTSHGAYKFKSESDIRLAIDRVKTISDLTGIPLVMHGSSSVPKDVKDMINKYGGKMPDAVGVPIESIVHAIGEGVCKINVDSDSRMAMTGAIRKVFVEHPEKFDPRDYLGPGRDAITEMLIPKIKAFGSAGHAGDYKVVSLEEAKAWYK
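Giardia FBPA (40 nM reagent) was preincubated 10 min at RT with compound (up to 57.5 uM final), then substrate plus GAPDH/TPI/NAD/arsenate coupling system with diaphorase/resazurin was added; resorufin fluorescence (525/598 nm) was read after 20 min.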
Tb PYK inh – T. brucei pyruvate kinase inhibition | TbPYK enzyme, Kinase-Glo Plus ATP luminescence, 45 min | Potency, µM (top dose mostly 76.8 µM), inactives show at the top dose activity, negative = inhibition, hits mostly inhibitors | hit rate 0.12% among 410,000; note: potency is the fitted concentration of half-maximal effect; nearly all actives have a fitted effect of over 50% in size
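Screened from lowest to highest concentration, compounds were pinned into TbPYK/substrate mixtures, and ADP (130 uM final) was added. Plates sat at room temperature for 45 min prior to Kinase-Glo Plus detection by luminescence.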
HCMV antiviral – inhibitors of human cytomegalovirus | activity change, negative = inhibition, % at 57.5 µM | HFF cells, HCMV-luciferase reporter, 72 h; active compounds read low | hit rate 4.5% among 410,000 | AID 1259415; in the data active = activity change below about -60%; inconclusive = no clear call, values can overlap the other calls; inactive = above about -39%
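Inhibition of viral replication was scored as loss of reporter luminescence in HFFs infected with HCMV-luciferase (MOI 1 PFU/cell) for 72 h; compounds tested at 2 doses, normalized to buffer and Salinomycin controls.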
The depositor's hits bear a star; ? = inconclusive; / = no result given; + = active, no number; ! = not confirmed by another sample; [ ] = remark or other dose. Only some compounds are listed: those with a hit (about 7.7% of all), similar ones and a draw of the others. Unless noted, calls come from the whole dose curve; as a rule, active = well fitted curve in the direction sought with a large enough effect; inconclusive = small, poorly fitted or top-dose-only effect, or another doubt; inactive = no such curve, though single readings can be large; an effect the other way counts as inactive or inconclusive. % is set by controls: 0 for no effect and ±100 for the full control effect.

SMILES	FMDV inh	RE007 growth inh	Sm TGR block	FBPA Giardia inh	Tb PYK inh	HCMV antiviral
Cc1noc(C)c1C(=O)Nc1nc(-c2ccc([N+](=O)[O-])cc2)cs1	?	3.0%	1.3%	/	-4.5%	-61.7*
CCCCC(=O)NC(c1ccc(Cl)cc1)c1ccc2cccnc2c1O (stereo not given)	-2.8%	-28.2%	/	/	3.7%	-97.9*
O=C(NC(=S)Nc1ccc(Cc2ccncc2)cc1)c1ccccc1Cl	-10.9%	-3.6%	-13.5%	-1.1%	7.3%	-36.4
CC(C)(C)c1ccc(O)c(N=Cc2c(O)ccc3ccccc23)c1	-23.5%	-1.2%	-22.1%	-1.6%	-12.7%	-92.3*
CCOc1ccccc1CNS(=O)(=O)c1cc(-c2onc(C)c2C)ccc1OC	53.9%	/	-5.1%	/	-8.5%[15.4 µM]	+
COc1ccccc1/C=C/c1nc2ccccc2n1C(C)C	12.5%	/	-3.7%	/	-3.0%	70.6
COc1ccccc1CNC(=O)C(=O)NCC(c1ccco1)S(=O)(=O)c1cccs1 (stereo not given)	-16.6%	/	8.91µM*	/	4.8%	-3.3
CC(=O)Nc1ccc(OCC(=O)N2CCC(Cc3ccccc3)CC2)cc1	?	-12.0%	0.0%	7.0%	1.5%	5.0
Cc1ccc(-n2c(-c3ccco3)nc3c(cnn3-c3ccccc3C)c2=O)cc1	?	-5.4%	-9.2%	-3.1%	6.5%	-61.4*!
CCC(C)NC(=O)CSc1c2c(nc3cc(Cl)ccc13)CCCC2 (stereo not given)	?	/	-1.5%	/	-0.9%	-6.2
CCC(=O)N1c2ccccc2CC1C(=O)NCCc1ccc(OC)cc1OC (stereo not given)	-14.2%	/	3.2%	/	-1.1%	10.0
CCN(CC)C(=O)c1cccc(-c2csc(C(O)c3cccc(Cl)c3)n2)c1 (stereo not given)	28.2µM*	7.7%[18.4 µM]	/	/	-13.9%	?
COc1cccc(NC(=O)N2CCc3nc(Nc4ccc(C(C)C)cc4)ncc3C2)c1	-13.7%	2.6%	/	/	-6.6%	-68.6*
Cc1ccc(S(=O)(=O)Oc2cccc(/C=N/Nc3ccc(C(=O)O)cc3)c2)cc1	-0.6%	5.4%	6.2%	17.7µM*	-2.3%	0.0
CCN(CC)c1cc2c(cc1F)c(=O)c(S(=O)(=O)c1ccc(OC)cc1)cn2Cc1ccccc1	-18.8%	/	-3.8%	/	2.2%	-9.8
CCCCN(Cc1ccco1)C(=O)C1CCCN(c2ncnc3c2nc2n3CCCCC2)C1 (stereo not given)	-24.8%	-2.6%	-22.0%	/	4.5%	-92.9*
CCN(CC)C(=O)C1CCCN(c2ncnc3c2nc2n3CCCCC2)C1 (stereo not given)	-19.4%	/	-16.6%	/	-7.3%	4.9
Cc1cc(S(=O)(=O)NCCC2=CCCCC2)ccc1Br	44.4%	-20.9%	0.3%	/	-2.0%	-26.6
CCCc1cnc2c(c1SCC(=O)Nc1ccc([N+](=O)[O-])cc1)c(=O)n(C)c(=O)n2C	15.8µM*	/	-0.9%	/	-27.5%	1.5
COc1ccc(C(=O)Nc2ccc3c(c2)OCCO3)cc1S(=O)(=O)N1CCOCC1	-8.8%	-21.8%	-4.8%	/	-0.6%	48.4
CN1CCC(NC(=O)Nc2ccc(Br)cc2)CC1	17.2%	-2.4%	1.1%	0.1%	-1.7%	-19.9
Cc1cccc(CCNC(=O)c2nc(-c3ccc(Cl)cc3)n3c2CCCCC3)c1	-22.7%	/	9.2%	/	4.0%	-13.8
COc1ccc(C(=O)c2c3ccccc3[n+]([O-])n2CCCN)cc1	-2.6%	-8.3%	?	/	-5.6%	-95.5*!
Cc1ccc(S(=O)(=O)N2C[C@H]3n4c(=O)ccc(=O)n4C[C@H](OC(=O)NCC4CCCCC4)[C@@]3(O)C2)cc1	31.6µM*	22.4%	/	/	0.6%	-102.2*
CCC(=O)N1c2ccccc2CC1C(=O)NCCc1ccccc1OC (stereo not given)	-10.4%	/	-3.1%	/	0.4%	24.2
SMILES	FMDV inh	RE007 growth inh	Sm TGR block	FBPA Giardia inh	Tb PYK inh	HCMV antiviral
O=S(=O)(NC(=S)NC1CCCCC1)c1ccc(Cl)cc1	2.0%	-17.0%	12.6µM*	13.2%	-0.1%	-13.9
O=C(NCc1ccccc1)c1noc2c1CCCC2	36.8%	15.8µM*	6.0%	5.6%	-3.6%	-26.7
Cn1cc(NC(=O)CCl)cn1	?	26.9%	?	-3.3%	0.8%	-84.2*
CCn1nc(C)c(CNC(=O)c2cc(COc3cncc(Cl)c3)on2)c1C	1.1%	11.7%	-15.7%	0.8%	-9.8%	-63.6*
O=C(NCCSc1ccccc1)c1ccc(Br)cc1	-10.8%	1.6%	-1.3%	-4.5%	-6.7%	5.2
CCC(CO)Nc1ncnc2c1cnn2-c1ccc(C)cc1 (stereo not given)	?	/	-3.6%	/	1.1%	3.3
C#CCOc1c(/C=C\c2nc(O)c([N+](=O)[O-])c(=O)[nH]2)cc(Br)cc1OC	-4.0%	5.7%	35.5µM*	-7.8%	-0.5%	-14.6
NC(=O)CC(NC(=O)c1ccccc1)c1ccc(NC2CCCCCCC2)c([N+](=O)[O-])c1 (stereo not given)	?	12.2%	0.0%	14.6%	-8.0%	-98.9*
CC(COc1ccccc1)NN (stereo not given)	/	/	/	/	4.0%	/
CCOc1ccc(NC(=O)CSc2nnc(-c3ccc(C)cc3)c(-c3ccc(C)cc3)n2)cc1	-22.3%	/	-8.7%	/	-4.0%	-5.2
COc1cc(C2c3cc4c(cc3CC3COC(=O)N32)OCO4)cc(OC)c1OC (stereo not given)	-7.9%	-0.2%	/	/	-0.3%	-88.3*
COc1cc(OC)c2nc(-c3cc4c(c(OC)c3)OCCN(C(=O)CC3NC(=O)c5ccccc53)C4)cc(C)c2c1 (stereo not given)	-14.5%	/	/	/	/	/
CS(=O)(=O)n1nc(OC(=O)c2cccc3ccccc23)cc1N	?	1.7%	0.0%	-3.5%	-11.6%	202.7
COc1ccc(CCNC(=O)c2nnn(-c3ccc4c(c3)OCCO4)c2N)cc1OC	3.55µM*	8.6%	2.1%	-27.0%	-4.8%	-75.3*
Cc1c(C(=O)Nc2ccc(F)c(F)c2)oc2ccc(S(=O)(=O)N(C)C3CCCCC3)cc12	?	/	18.6%	/	2.2%	?
COc1cccc(/C=C/C(=O)OCC(=O)c2ccc(S(=O)(=O)N3CCCCC3)cc2)c1OC	-18.7%	6.3%	-1.6%	/	-0.8%	-23.6
O=c1[nH][nH]c2c(N=Cc3ccccc3O)ccc(F)c12	-21.1%	6.4%	0.398µM*	6.29µM*	-17.5%	/
